Hits are enriched below; roughly 3.7% of the tested compounds scored in any of these assays.
GALK inh: qHTS Assay for Inhibitors of Human Galactokinase (GALK): NCGC Sytravon Library Screen; recombinant GALK, Kinase-Glo ATP luminescence, 1 h; 44,000 tested, under 10 active; P51570; Potency, µM (top dose mostly 57.5 µM), for the others: at the highest dose activity, negative = inhibition, actives largely listed as inhibitors; AID 1347072, 2019;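 further: plate controls were full GALK reaction for no effect and reaction lacking GALK for full effect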
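Compounds were pinned into ATP buffer, then GALK-galactose mix was added (final 5 nM enzyme, 35 uM ATP, 100 uM galactose, pH 8.0). After 1 h at room temperature, Kinase-Glo Plus was added and luminescence read.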
FH mod: Identification of activators of human fumarate hydratase by quantitative high-throughput screening | FH coupled MDH/diaphorase resazurin fluorescence, 15 min | AID 1347055, 2019 | 54,000 compounds, 0.22% hits | Potency, µM (top dose mostly 79.9 µM), inactives show at the highest dose activity change, negative = inhibition, hits mostly inhibitors | Fumarate hydratase, mitochondrial (Homo sapiens), P07954; further: potency means the concentration at half of the fitted maximal effect; on the % scale 0 is the no-effect control and ±100 the full control effect; the screen sought activators but most active calls are inhibition curves; nearly all actives have a fitted effect of over 45% in size
B2AR arrestin ag: qHTS assay of beta-arrestin-biased ligands of beta2-adrenergic receptor: NCGC Sytravon Library Screen; Beta-2 adrenergic receptor (Homo sapiens), P07550; HTLA Tango cells, beta-arrestin recruitment, luciferase luminescence, 18 h; Potency, µM (doses to about 46.1 µM), most hits filed as activators; 44,000 tested, under 10 active; AID 1347077, 2019;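 further: potency means the concentration at half of the fitted maximal effect; 0% = DMSO and full agonism = EC100 isoproterenol or metaproterenol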
Target sequence (P07550 whole entry, looked up): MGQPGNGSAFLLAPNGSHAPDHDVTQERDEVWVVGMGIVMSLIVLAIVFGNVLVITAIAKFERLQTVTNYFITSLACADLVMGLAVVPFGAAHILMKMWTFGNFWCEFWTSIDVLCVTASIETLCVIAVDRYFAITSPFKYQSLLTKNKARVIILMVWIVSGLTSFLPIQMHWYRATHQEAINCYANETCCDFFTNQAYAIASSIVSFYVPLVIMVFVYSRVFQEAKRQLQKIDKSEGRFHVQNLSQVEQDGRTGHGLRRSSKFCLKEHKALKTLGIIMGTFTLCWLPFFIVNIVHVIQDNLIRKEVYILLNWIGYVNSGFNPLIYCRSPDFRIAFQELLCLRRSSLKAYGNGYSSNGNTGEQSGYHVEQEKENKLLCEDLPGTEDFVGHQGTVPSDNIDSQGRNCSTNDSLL
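Tango cells (recombinant beta2-AR, beta-arrestin, tTA-driven luciferase), 1500/well in DMEM 1% FBS, treated 18 h at 37 °C with compounds up to 46 µM; luciferin mix added, luminescence read after 15 min; %activity curves fitted and curve-classed.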
DRV1 agonist: qHTS for Agonists of Human Resolvin D1 Receptor DRV1. Probable G-protein coupled receptor 32 (Homo sapiens), O75388. CHO-K1 GPR32 beta-arrestin PathHunter luminescence, 90 min; zero percent set by DMSO-only wells. activation, % at 76.9 µM. 48,000 compounds, 2.5% hits. AID 1346428, 2018;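 active means activation of at least 60% and not above a set upper limit, about 1 call in 100 departs from these limits; inconclusive means activation of 40% to 60%, or above that upper limit; inactive means activation under 40%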; further: 0% is about no effect
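Luminescent readout of beta-Gal complementation quantifies ligand-induced beta-arrestin association with GPR32 in CHO-K1 cells; 90 min compound incubation at 37 °C, detection 1 h at room temperature.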
NTMT1 inh: Primary qHTS for Inhibitors of N-terminal methyltransferase 1 (NTMT1): MTaseGlo Assay | N-terminal Xaa-Pro-Lys N-methyltransferase 1 (Homo sapiens), Q9BV86 | NTMT1 MTase-Glo SAH luminescence, purified enzyme | Potency, µM (doses to about 114 µM), for the others: at the highest dose activity change, negative = inhibition, usual class: inhibitors | 59,000 compounds, 2.5% hits;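 further: potency means the concentration at half of the fitted maximal effect; plate controls were DMSO vehicle for no effect and no enzyme for full effect; nearly all actives have a fitted effect of over 65% in size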
TSG101-PTAP inh: qHTS Validation Assay for Inhibitors of HIV-1 Budding by Blocking the Interaction of PTAP/TSG101: Sytravon Library Screen | Fluorescence polarization, FITC-PTAP peptide/Tsg101, 20 min | Tumor susceptibility gene 101 protein (Homo sapiens), Q99816 | 44,000 tested, under 10 active | Potency, µM (top dose mostly 115 µM), usual class: inhibitors; further: potency means the concentration at half of the fitted maximal effect; 0% is about no effect
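The Tsg101 binding domain, at 10 uM final, is mixed with compound and a FITC peptide bearing the PTAP motif (50 nM final). After 20 min at r.t., polarization is measured; actives defined by CRC class, efficacy cut-off 60% inhibition.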
Active calls of the source: *; i = inactive; ? = inconclusive; . = not tested or not shown; ! = a repeat was not active; [ ] = remark or other dose. Unless noted, the call rests on the fitted dose curve; in most records, active means well fitted curve in the direction sought with a large enough effect; inconclusive means small, poorly fitted or top-dose-only effect, or another doubt; inactive means no such curve, though single readings can be large; an effect the other way counts as inactive or inconclusive.

SMILES	GALK inh	FH mod	B2AR arrestin ag	DRV1 agonist	NTMT1 inh	TSG101-PTAP inh
CN(C)[C@@H]1CCc2[nH]c3ccc(NC(=O)c4ccc(F)cc4)cc3c2C1	.	4.2%	.	.	6.3%[57.5 µM]	.
CONC(=O)Nc1ccc(-c2sc3c(c2CN(C)C)c(=O)n(-c2ccc(OC)nn2)c(=O)n3Cc2c(F)cccc2F)cc1	.	.	.	.	-3.4%	.
CNc1ncnc2c1ncn2[C@@H]1O[C@H](CO)C(O)[C@H]1O (some centres undefined)	.	-1.5%[53.3 µM]	.	.	.	.
CC(C)C(=O)OCc1cc(=O)n2nc(C3CCCCC3)sc2n1	0.9%	-16.7%	i	-8.9	-0.6%	i
NCCCC[C@H](NC(=O)[C@@H](NC(=O)[C@H](Cc1c[nH]c2ccccc12)NC(=O)[C@H](CCCCN)NC(=O)[C@H](CCCCN)NC(=O)[C@H](Cc1c[nH]c2ccccc12)NC(=O)[C@H](Cc1c[nH]c2ccccc12)NC(=O)[C@H](CCCCN)NC(=O)[C@@H](N)CCCCN)C(c1ccccc1)c1ccccc1)C(N)=O	.	.	.	.	22.4µM*	.
O=C(/C=C/c1ccccc1)Nc1nc(-c2cccs2)ns1	2.5%	-1.2%	i	80.8*	16.0%	i
O=C1CCc2ccc(OCCCCN3CCN(c4cccc(Cl)c4Cl)CC3)cc2N1	.	4.8%[53.3 µM]	.	89.7*	8.8%	.
C=Cc1ccc(Cn2c(C)c(CNCc3ccccc3C)c(C(=O)O)c2C)cc1	1.2%	-1.9%	i	26.5	?	i
O=C(NCC(c1cccs1)S(=O)(=O)c1cccs1)c1ccc(F)c(F)c1 (centres undefined)	0.7%	-4.5%	i	94.6*	?	i
CN(C)C(=O)Nc1ccc(Cl)c(Cl)c1	.	4.8%[53.3 µM]	.	6.3	13.6%[57.5 µM]	.
N=C(N)c1ccc2cc(OC(=O)c3ccc(N=C(N)N)cc3)ccc2c1	.	-2.5%[53.3 µM]	.	-31.6	79.4µM*!	.
CCOc1ccc(Nc2oc(-c3ccc(COc4ccc(OC)cc4)o3)nc2C#N)cc1	5.3%	-12.0%	i	86.3*	12.6%	i
CC1(C)OC(=O)CC(O)C2(C)C1CC(=O)C1(C)C2C(O)CC2(C)C(c3ccoc3)OC(=O)C3OC321 (centres undefined)	.	-0.3%[53.3 µM]	.	.	-11.1%[29.8 µM]	.
COc1cc2nc(N3CCN(C(=O)C4COc5ccccc5O4)CC3)nc(N)c2cc1OC (centres undefined)	.	?	.	108.5*!	?	.
O=C(Nc1ccc(Cl)c(S(=O)(=O)N2CCOCC2)c1)c1ccc(S(=O)(=O)N2CCOCC2)cc1	.	.	.	.	-28.6%	.
COc1ccccc1N1CCN(S(=O)(=O)c2ccc(-c3ccno3)cc2OC)CC1	-1.7%	-12.6%	i	-6.9	89.1µM*	i
CCOC(=O)c1cccc(NS(=O)(=O)c2ccc3[nH]c4c(c3c2)CCCC4)c1	2.5%	?	i	82.0*	?	i
CCOC(=O)c1cnc2ccc(C)cc2c1NCCc1ccc(OC)c(OC)c1	2.4%	-20.7%	i	-0.4	-14.7%	i
CCC(=O)Nc1cc(-c2nc3cc(C)cc(C)c3o2)ccc1C	-2.0%	-1.9%	i	-21.5	3.4%	i
O=C(Nc1ccc(Cl)c(Cl)c1)C1CC1	.	-13.3%[53.3 µM]	.	82.6*	-28.7%[57.5 µM]	.
CC(=O)Nc1nc(-c2ccc3c(c2)CCN3C(=O)c2ccccc2C)c(C)s1	.	.	.	.	-5.4%	.
COC(=O)N1CC2(CC2)C[C@H](C(=O)NO)[C@H]1C(=O)N1CCN(c2ccccc2)CC1	.	.	.	.	3.4%[57.5 µM]	.
CN(Cc1ccccc1)S(=O)(=O)c1nnc(NC(=O)c2cccc(Cl)c2)s1	0.0%	-16.3%	i	67.9*	12.2%	i
Cc1cccc(C(=O)Nc2nnc(S(=O)(=O)N3CCC(C)CC3)s2)c1	0.7%	-3.8%	i	68.5*	3.6%	i
O=C([C@H](Cc1ccc(O[S+](=O)([O-])c2cccc3cccnc23)cc1)N[S+](=O)([O-])c1ccccn1)N1CCN(c2ccccc2)CC1	.	.	.	.	10.3%	.

From PubChem
